Measured values published in PubChem BioAssay (Tox21).
Values joined by “and” are separate entries in the source; they are usually repeats but may differ in a detail not shown here. Identical values can stand only once. Inconclusive results are not listed. A call without a number means that no potency is given here. The source holds several records for some structures; these can differ, active in one and inactive in another. Active and inactive are the calls of the source. Unless noted, calls come from the whole dose curve.

How the values were obtained:
[1] = Nuclear factor erythroid 2-related factor 2/antioxidant responsive element (Nrf2/ARE) small molecule agonists: qHTS cell viability counter screen in human keratinocytes (AID 1919968; active = well fitted curve in the direction sought with a large enough effect in the repeat runs; an effect the other way counts as inactive or inconclusive; note: nearly all actives have a fitted effect of over 55% in size)
Outline: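 Parallel cytotoxicity read: KeratinoSens HaCaT cells, compound treatment 23 h, viability by CellTiter-Fluor fluorescence 1 h post-reagent.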

[2] = Nuclear factor erythroid 2-related factor 2/antioxidant responsive element (Nrf2/ARE) small molecule agonists: luciferase reporter gene qHTS assay in human keratinocytes (AID 1919969); note: nearly all actives have a fitted effect of over 35% in size; note: potency is the fitted concentration of half-maximal effect
[3] = molecular target: Gonadotropin-releasing hormone receptor (Homo sapiens) (UniProt P30968); assay: Human gonadotropin-releasing hormone receptor (GnRHR) small molecule agonists, calcium flux assay in GnRHR-HEK293 cells (AID 1920063); note: nearly all actives have a fitted effect of over 35% in size
Gonadotropin-releasing hormone receptor (Homo sapiens), sequence (P30968 whole entry, looked up): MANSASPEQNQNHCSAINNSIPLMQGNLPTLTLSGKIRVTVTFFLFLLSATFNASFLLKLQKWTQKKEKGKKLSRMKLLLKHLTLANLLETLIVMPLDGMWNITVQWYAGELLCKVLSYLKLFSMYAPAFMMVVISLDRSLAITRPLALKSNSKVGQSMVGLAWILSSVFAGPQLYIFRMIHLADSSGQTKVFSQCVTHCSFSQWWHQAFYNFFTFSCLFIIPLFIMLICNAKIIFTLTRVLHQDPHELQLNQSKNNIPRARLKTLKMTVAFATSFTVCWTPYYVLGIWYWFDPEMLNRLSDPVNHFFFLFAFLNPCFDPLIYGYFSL
Outline: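 Calcium flux, agonist mode, human GnRHR stably integrated in HEK293; dye 1 h at 37 C before compound; Ex/Em=480/540 kinetic read, 3 min; 15 concentrations, triplicate.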

[4] = molecular target: KiSS-1 receptor (Homo sapiens) (UniProt Q969F8); assay: Human kisspeptin (KISS1R) small molecule agonists, calcium flux assay in KISS1R-HEK293 cells (AID 1920064; active = well fitted curve in the direction sought with a large enough effect in the repeat runs; an effect the other way counts as inactive or inconclusive)
KiSS-1 receptor (Homo sapiens), sequence (Q969F8 whole entry, looked up): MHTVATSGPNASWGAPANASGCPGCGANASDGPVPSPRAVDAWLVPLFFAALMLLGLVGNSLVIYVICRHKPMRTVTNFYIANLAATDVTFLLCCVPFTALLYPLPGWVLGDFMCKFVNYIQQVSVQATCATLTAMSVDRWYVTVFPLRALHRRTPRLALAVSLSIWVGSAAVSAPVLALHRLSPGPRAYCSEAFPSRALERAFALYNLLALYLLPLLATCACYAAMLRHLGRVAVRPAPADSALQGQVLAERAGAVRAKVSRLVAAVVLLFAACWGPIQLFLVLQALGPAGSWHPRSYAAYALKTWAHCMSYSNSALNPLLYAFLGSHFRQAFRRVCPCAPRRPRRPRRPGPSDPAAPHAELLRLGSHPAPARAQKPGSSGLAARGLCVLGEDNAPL
Outline: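 Triplicate 15-concentration series were applied to dye-loaded human KISS1R HEK293 cells, and agonist-evoked calcium fluorescence was captured for 3 min.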

[5] = G protein-coupled receptor (GPCR) small molecule agonists, calcium flux assay: HEK293 wild type cell line counter screen (AID 1920065)
Outline: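 Non-specific calcium responders were flagged by adding DMSO-dissolved compounds to dye-loaded cells and reading 480/540 nm fluorescence each second for 3 min; ATP served as positive control.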

[6] = p53 small molecule agonists, cell-based qHTS assay with human liver microsomes (AID 1963577)
Outline: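 p53RE-bla cells, 4,000/well, compound added after 5 h, with human liver microsomes 0.5 mg/mL and NADPH 0.5 mg/mL final; 16 h at 37 C, then LiveBLAzer 2 h RT, fluorescence.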

[7] = p53 small molecule agonists, cell-based qHTS assay with rat liver microsomes (AID 1963578)
Outline: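 p53RE-bla cells, 4,000/well, pre-incubated 5 h, then given compounds plus rat liver microsomes (0.5 mg/mL final) and NADPH (0.5 mg/mL final). Incubation 16 h at 37 C; beta-lactamase reporter read by LiveBLAzer fluorescence after 2 h at room temperature.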

[8] = p53 small molecule agonists, cell-based qHTS assay with human liver microsomes: qHTS cell viability counter screen (AID 1963579); note: nearly all actives have a fitted effect of over 45% in size
Outline: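 p53RE-bla cells, 4,000/well, dosed 5 hours after plating, with human liver microsomes (0.5 mg/mL final) plus NADPH (0.5 mg/mL final), 16 hours at 37 C. Viability read as CellTiter-Glo luminescence after 30 min at room temperature.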

[9] = p53 small molecule agonists, cell-based qHTS assay with rat liver microsomes: qHTS cell viability counter screen (AID 1963580); note: nearly all actives have a fitted effect of over 45% in size
Outline: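 Luminescent ATP readout (CellTiter-Glo, 30 min at room temperature) reports viability of p53RE-bla HCT-116 cells after 16 h at 37 C with test compounds under metabolic activation by rat liver microsomes and NADPH at 0.5 mg/mL final each.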

[10] = p53 small molecule agonists, cell-based qHTS assay: qHTS cell viability counter screen (AID 1963581); note: nearly all actives have a fitted effect of over 45% in size
Outline: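 Multiplexed with the reporter read, a CellTiter-Glo step (30 min, room temperature) gauges ATP-based viability of HCT-116 p53RE-bla cells after 16 h compound incubation at 37 C.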

[11] = p53 small molecule agonists, cell-based qHTS assay (AID 1963582; active = well fitted activation curve with a large enough effect in the signal ratio in the repeat runs, not every such curve was filed as active; the % refers to the signal ratio; note: potency is the fitted concentration of half-maximal effect)
Outline: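 Beta-lactamase reporter cells (p53RE-bla) treated with compounds for 16 h at 37 C; FRET substrate, 2 h, room temperature; fluorescence intensity.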

[12] = molecular target: 5-hydroxytryptamine receptor 2A (Homo sapiens) (UniProt P28223); assay: 5-hydroxytryptamine receptor 2A (HTR2A) small molecule antagonists, cell-based qHTS assay (AID 1963586); note: nearly all actives have a fitted effect of over 45% in size
5-hydroxytryptamine receptor 2A (Homo sapiens), sequence (P28223 whole entry, looked up): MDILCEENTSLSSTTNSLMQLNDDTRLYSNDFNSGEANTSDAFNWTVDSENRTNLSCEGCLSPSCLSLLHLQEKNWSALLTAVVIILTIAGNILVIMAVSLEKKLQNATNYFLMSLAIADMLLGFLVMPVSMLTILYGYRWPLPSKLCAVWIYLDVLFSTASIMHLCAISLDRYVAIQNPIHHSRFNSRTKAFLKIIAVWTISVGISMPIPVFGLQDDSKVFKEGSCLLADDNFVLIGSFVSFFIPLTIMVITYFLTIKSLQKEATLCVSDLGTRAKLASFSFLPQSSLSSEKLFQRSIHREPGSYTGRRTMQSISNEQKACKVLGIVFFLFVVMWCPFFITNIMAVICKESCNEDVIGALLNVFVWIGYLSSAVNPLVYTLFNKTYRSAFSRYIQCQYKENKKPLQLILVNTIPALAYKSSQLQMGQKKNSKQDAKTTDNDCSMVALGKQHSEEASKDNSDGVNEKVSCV
Outline: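 CHO cells stably expressing human HTR2A were plated for 18 h at 37 C, then loaded with calcium dye for 1 h. Compounds were preincubated 5 min at room temperature before DOI (4 nM solution) was added. Kinetic fluorescence was read for 3 min.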

[13] = molecular target: 5-hydroxytryptamine receptor 2A (Homo sapiens) (UniProt P28223); assay: 5-hydroxytryptamine receptor 2A (HTR2A) small molecule agonists, cell-based qHTS assay (AID 1963587); note: nearly all actives have a fitted effect of over 30% in size
Outline: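 HTR2A-CHO cells, plated 18 h at 37 C/5% CO2, dye-loaded 1 h at 37 C; compounds in DMSO added by pin tool (agonist mode). Intracellular calcium flux read as kinetic fluorescence on FDSS over 2 min at 1 s intervals.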

[14] = molecular target: Muscarinic acetylcholine receptor M1 (Homo sapiens) (UniProt P11229); assay: Cholinergic receptor muscarinic 1 (CHRM1) small molecule agonists, cell-based qHTS assay (AID 1963589); note: nearly all actives have a fitted effect of over 35% in size
Muscarinic acetylcholine receptor M1 (Homo sapiens), sequence (P11229 whole entry, looked up): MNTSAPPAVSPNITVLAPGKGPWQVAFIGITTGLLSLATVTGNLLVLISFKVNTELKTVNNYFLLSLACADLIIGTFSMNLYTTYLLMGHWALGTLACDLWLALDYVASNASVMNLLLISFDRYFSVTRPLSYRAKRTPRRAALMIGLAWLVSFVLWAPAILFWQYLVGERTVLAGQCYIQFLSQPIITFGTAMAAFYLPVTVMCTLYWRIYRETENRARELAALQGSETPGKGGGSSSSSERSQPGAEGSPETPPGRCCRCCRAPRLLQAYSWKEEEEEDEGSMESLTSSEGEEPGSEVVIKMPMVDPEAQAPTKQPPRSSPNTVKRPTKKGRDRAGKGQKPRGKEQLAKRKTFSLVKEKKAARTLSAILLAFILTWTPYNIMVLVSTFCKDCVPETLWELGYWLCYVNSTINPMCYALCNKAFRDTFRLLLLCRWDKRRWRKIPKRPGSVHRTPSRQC
Outline: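 qHTS, 15-point titration, 3 independent runs: compounds pin-transferred onto dye-loaded CHRM1-CHO cells (human M1), calcium fluorescence followed every second to detect agonism.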

[15] = cAMP Responsive Elements (CRE) small molecule antagonists, cell-based qHTS assay (AID 1963591; active = well fitted inhibition curve with a large enough effect in the signal ratio in the repeat runs, not every such curve was filed as active; the % refers to the signal ratio)
Outline: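 Fluorescence intensity from cleaved LiveBLAzer B/G substrate (2 h, room temperature) quantified CRE-bla activity in HEK 293T cells exposed 3 h to compound with 0.25 uM final NKH477.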

[16] = molecular target: Beta-2 adrenergic receptor (Homo sapiens) (UniProt P07550); assay: Adrenergic beta2 receptor (ADRB2) small molecule antagonists, cell-based qHTS assay (AID 1963592); note: series mostly up to about 92 µM; nearly all actives have a fitted effect of over 50% in size
Beta-2 adrenergic receptor (Homo sapiens), sequence (P07550 whole entry, looked up): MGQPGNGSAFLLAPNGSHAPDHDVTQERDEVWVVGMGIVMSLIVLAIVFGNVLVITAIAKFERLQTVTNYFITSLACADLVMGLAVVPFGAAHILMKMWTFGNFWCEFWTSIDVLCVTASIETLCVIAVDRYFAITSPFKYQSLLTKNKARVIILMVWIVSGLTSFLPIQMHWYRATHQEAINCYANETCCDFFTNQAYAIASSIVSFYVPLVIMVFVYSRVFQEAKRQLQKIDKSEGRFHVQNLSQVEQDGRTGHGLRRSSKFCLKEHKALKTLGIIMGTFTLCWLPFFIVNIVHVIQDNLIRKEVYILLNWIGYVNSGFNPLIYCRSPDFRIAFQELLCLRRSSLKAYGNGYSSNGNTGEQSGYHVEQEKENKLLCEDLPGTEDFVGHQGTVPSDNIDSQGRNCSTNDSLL
Outline: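 Assay format: CHO-ADRB2 cells, 18-20hr seeding at 37C/5% CO2, then compound plus 1nM isoproterenol agonist mix for 0.5hr RT. Homogeneous time-resolved fluorescence cAMP detection after 1hr, expressed as 665/615 nm ratio.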

[17] = molecular target: Beta-2 adrenergic receptor (Homo sapiens) (UniProt P07550); assay: Adrenergic beta2 receptor (ADRB2) small molecule agonists, cell-based qHTS assay (AID 1963593);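 note: CHO cells stably overexpressing human ADRB2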
Outline: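 CHO cells stably over-expressing ADRB2 were plated overnight at 37C, then dosed with compounds plus a stimulation mix containing 100uM IBMX and 25uM Ro-20-1724 for 0.5hr at room temperature. cAMP was measured by HTRF competition, 1hr.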

[18] = molecular target: D(2) dopamine receptor (Homo sapiens) (UniProt P14416); assay: Dopamine D2 receptor (DRD2) small molecule agonists, cell-based qHTS assay (AID 1963594); note: nearly all actives have a fitted effect of over 35% in size
D(2) dopamine receptor (Homo sapiens), sequence (P14416 whole entry, looked up): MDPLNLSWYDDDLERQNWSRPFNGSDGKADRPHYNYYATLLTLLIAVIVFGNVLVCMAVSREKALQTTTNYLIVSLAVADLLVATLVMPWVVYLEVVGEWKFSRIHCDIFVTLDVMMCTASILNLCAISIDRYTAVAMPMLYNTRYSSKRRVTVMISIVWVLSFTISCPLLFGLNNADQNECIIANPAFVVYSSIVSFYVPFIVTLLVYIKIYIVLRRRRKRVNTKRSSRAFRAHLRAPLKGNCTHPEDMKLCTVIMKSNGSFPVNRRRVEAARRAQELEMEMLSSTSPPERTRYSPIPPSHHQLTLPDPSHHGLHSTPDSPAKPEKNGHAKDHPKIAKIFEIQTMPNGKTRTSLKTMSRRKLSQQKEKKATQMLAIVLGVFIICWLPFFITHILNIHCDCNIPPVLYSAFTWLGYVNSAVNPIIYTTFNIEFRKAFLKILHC
Outline: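 HEK293 cells stably expressing DRD2 were cultured 24 h at 37 C, then given Ro20-1724 (0.1 mM final) and compounds for 10 min at room temperature. NKH477 (200nM) was then added for 30 min. cAMP was read by HTRF.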

[19] = molecular target: D(2) dopamine receptor (Homo sapiens) (UniProt P14416); assay: Dopamine D2 receptor (DRD2) small molecule antagonists, cell-based qHTS assay (AID 1963595; active = well fitted inhibition curve with a large enough effect in the signal ratio in the repeat runs, with a control signal flat; the % refers to the signal ratio)
Outline: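 Antagonism was scored as restored cAMP in HEK293-DRD2 cells. These cells were stimulated with 200 nM NKH477 and 12 nM quinpirole for 30 min at room temperature, in the presence of 0.1 mM Ro20-1724.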

[20] = cAMP Responsive Elements (CRE) small molecule agonists, cell-based qHTS assay (AID 1963590)
Outline: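 Quantitative HTS for CRE agonists: HEK 293T CRE-bla cells, overnight plating, 3 h compound incubation at 37 C/5% CO2, then 2 h room-temperature LiveBLAzer B/G FRET substrate loading.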

Row | SMILES | Potency [1] | Potency [2] | Potency [3] | Potency [4] | Potency [5] | Potency [6] | Potency [7] | Potency [8] | Potency [9] | Potency [10] | Potency [11] | Potency [12] | Potency [13] | Potency [14] | Potency [15] | Potency [16] | Potency [17] | Potency [18] | Potency [19] | Potency [20]
1 | COCC(=O)O | inactive | inactive | inactive | inactive | inactive | inactive | inactive | inactive | inactive | inactive | inactive | inactive | inactive | inactive | inactive | inactive | inactive | inactive |  | 
2 | Cc1cc(CC(=O)O)n(C)c1C(=O)c1ccc(Cl)cc1 | inactive | inactive | inactive | inactive | inactive | inactive | inactive | inactive | inactive | inactive | inactive | inactive | inactive | inactive |  |  | inactive | inactive | inactive | 
3 | CCCCC(CC)COC(=O)C(C#N)=C(c1ccccc1)c1ccccc1 (stereo not given) | inactive | inactive | inactive | inactive | inactive | inactive | inactive | inactive | inactive | inactive | inactive | inactive | inactive | inactive |  | inactive | inactive | inactive | inactive | inactive
4 | CCCCCCCC(=O)O | inactive | inactive | inactive | inactive | inactive | inactive | inactive | inactive | inactive | inactive | inactive | inactive | inactive | inactive | inactive |  |  |  | inactive | inactive
5 | C=CCCCCCCCCCC | inactive | inactive | inactive | inactive | inactive | inactive | inactive | inactive | inactive | inactive | inactive | inactive | inactive | inactive | inactive | inactive |  | inactive | inactive | 
6 | c1ccc2cc3c(ccc4ccccc43)cc2c1 | inactive | 9.72 µM (active) and 9.69 µM (active) | inactive | inactive | inactive | inactive | inactive | inactive | inactive | inactive | inactive | inactive | inactive | inactive |  | inactive | inactive | inactive |  | inactive
7 | CCCCCCCCCCC(CO)CCCCCCCC (stereo not given) | inactive | inactive | inactive | inactive | inactive | inactive | inactive | inactive | inactive | inactive | inactive | inactive | inactive | inactive | inactive |  |  | inactive | inactive | inactive
8 | OCC(O)CS (stereo not given) | inactive | inactive | inactive | inactive | inactive | inactive | inactive | inactive | inactive | inactive | inactive | inactive | inactive |  | inactive | inactive | inactive | inactive | inactive | inactive
9 | O=c1n(CC2CO2)c(=O)n(CC2CO2)c(=O)n1CC1CO1 (stereo not given) | inactive | 60.8 µM (active) and 68.6 µM (active) | inactive | inactive | inactive | inactive | inactive | inactive | inactive | inactive | 18.1 µM (active) and 20.4 µM (active) | inactive | inactive | inactive |  | inactive |  | inactive | inactive | 
10 | CCCCNC(=O)NS(=O)(=O)c1ccc(N)cc1 | inactive | inactive | inactive | inactive | inactive | inactive | inactive | inactive | inactive | inactive | inactive | inactive | inactive | inactive | inactive | inactive |  | inactive | inactive | 
11 | CCC(=O)/C=C/C1C(C)=CCCC1(C)C (stereo not given) | inactive | inactive | inactive | inactive | inactive | inactive | inactive | inactive | inactive | inactive | inactive | inactive | inactive | inactive | inactive |  | inactive |  | inactive | 
12 | NS(=O)(=O)O | inactive | inactive | inactive | inactive | inactive | inactive | inactive | inactive | inactive | inactive | inactive | inactive | inactive | inactive | inactive | inactive | inactive | inactive |  | 
13 | CCCOC(=O)c1ccccc1 | inactive | inactive | inactive | inactive | inactive | inactive | inactive | inactive | inactive | inactive | inactive | inactive | inactive |  | inactive | inactive |  | inactive |  | inactive
14 | C=CCCCCCCCCC(=O)O | inactive | inactive | inactive | inactive | inactive | inactive | inactive | inactive | inactive | inactive | inactive | inactive | inactive | inactive | inactive | inactive | inactive | inactive | inactive | 
15 | CC(C)c1ccc(C(C)C)cc1 | inactive | inactive | inactive | inactive | inactive | inactive | inactive | inactive | inactive | inactive | inactive | inactive | inactive | inactive | inactive | inactive |  | inactive | inactive | 
16 | c1ccc(Nc2ccccc2)cc1 | inactive | 61.1 µM (active) and inactive | inactive | inactive | inactive | inactive | inactive | inactive | inactive | inactive | inactive | inactive | inactive | inactive |  | inactive |  | inactive | inactive | 
